Compound activity as filed in PubChem BioAssay.
Only some compounds are listed: those with a hit (about 3.6% of all), similar ones and a draw of the others.
Pf apPOL block = Pf-apPOL DNA polymerase inhibition | Recombinant Pf-apPOL, molecular beacon fluorescence, 1.5 h | inhibition, % at 10 µM | hit rate 0.25% among 210,000 | AID 1794808
mHTT-CaM PPI inh = disrupts binding of mutant huntingtin to calmodulin; inhibition, % at 15 µM; AlphaScreen His-mHTT/GST-CaM binding, luminescence; P42858; AID 1671202; hit rate 3.6% among 190,000
Numbers stand for hits; - = inactive; . = not tested or not shown; ! = repeats disagree. No stated cut-off is given here; in the data, active means inhibition above about 50%; inactive means the rest.

SMILES	Pf apPOL block	mHTT-CaM PPI inh
Cc1cccc(C)c1NC(=O)c1ccco1	-	-
O=C(NCCCN1CCN(c2cccc(Cl)c2)CC1)C1CCN(c2ccncc2)CC1	-	95
CCOc1nc(N=C(N)N)nc2c(C)cccc12	-	65
COc1ccccc1N1CCN(C(=O)c2sc3cccc(F)c3c2OC)CC1	-	78
Fc1ccc(CN2CCN(c3ccccn3)CC2)cc1Br	-	-
COc1cc(C(Nc2cccc(C)n2)c2ccc3ccc(C)nc3c2O)ccc1O (stereo not drawn)	-	97.0
O=C(c1ccc(Cn2cncn2)cc1)N1CCN(c2ccc(Cl)cc2)CC1	-	-
O=C(CSc1nnc(-c2ccco2)n1-c1ccccc1)Nc1cccc(C(F)(F)F)c1	-	-
Nc1ccc(Cl)c2c1C(=O)c1ccccc1C2=O	-	59
O=C1OC(c2cccc(Br)c2)=N/C1=C\c1ccc(Br)cc1	-	-
O=C(/C=C/c1ccccc1)NC(Nc1ccccc1)C(Cl)(Cl)Cl (stereo not drawn)	-	96
O=C(Oc1ccccc1Oc1ccc(C(F)(F)F)cc1[N+](=O)[O-])c1cccnc1Oc1ccccc1	-	.
O=C(c1ccccc1Br)n1nnc2ccccc21	-	-
COc1ccc(C(=O)Nc2cccc(C)n2)c(OC)c1OC	-	-
Cc1ccccc1OCC(=O)N1N=C(c2ccc(Br)cc2)CC1(O)C(F)(F)F (stereo not drawn)	-	93
CCCN(C)C(=O)c1cn2c(n1)CCCC2	-	-
COc1ccc(-c2c3c(=O)n(C)c(=O)n(C)c3cn2-c2ccccc2OC)cc1	78	-
COc1cc(Cl)cc(/C=C2\C(=O)Nc3ccc(Br)cc32)c1OC	-	57
Cc1ccccc1OCC(=O)N1N=C(c2cccc(Br)c2)CC1(O)C(F)(F)F (stereo not drawn)	-	99
O=C1OC(c2cccc(Br)c2)=N/C1=C/c1ccc2c(c1)OCO2	-	-
CC1CN(C(=O)Nc2ccc3c(c2)CCC3)CC1c1nc(-c2cccnc2)no1 (stereo not drawn)	-	-
Cc1ccc(-n2sc(=O)n(Cc3ccc(F)cc3)c2=O)cc1	-	.
O=C(O)c1cc2c3c(c1)C1C=CCC1C(c1ccccc1F)N3CC1CC=CC21 (stereo not drawn)	-	70
O=C(NCc1ccccc1)N1CCC(n2c(-c3ccoc3)nc3cccnc32)C1 (stereo not drawn)	-	-
Cc1ccc(NC(=O)Cc2ccccc2)c(C)c1	-	-
SMILES	Pf apPOL block	mHTT-CaM PPI inh
COCCNC(=O)CN1C(=O)/C(=C/c2ccc(Cl)cc2)Sc2ccccc21	-	-
CCN(CC)C(=O)CN1C(=O)C(=O)c2cc(Br)ccc21	.	97
O=C1c2ccccc2-c2cc(Cl)nc3ccc(Cl)c1c23	-	-
Cc1nnc(-c2ccccc2)n1-c1ccc([N+](=O)[O-])cc1	-	-
CCCCOc1ccc(/C=c2\sc3nc(=O)c(C)nn3c2=O)cc1OCC	-	-
O=C(Nc1ccccc1[N+](=O)[O-])c1ccc(S(=O)(=O)N2CCCCC2)cc1	-	-
O=C1OC(=C2c3ccccc3-c3ccccc32)c2ccccc21	.	-
CC(C)C(=O)Nc1nc2c(s1)CN(S(=O)(=O)c1ccccc1)CC2	-	-
COCCN1CC(C(=O)NCc2ccccc2C)CC1=O (stereo not drawn)	-	-
CCC1=NN(C(=O)Cc2ccc(OC)cc2)C(O)(C(F)(F)F)C1 (stereo not drawn)	-	-
COc1cccc(CN2CCc3nc(Nc4ccc5c(c4)OCO5)ncc3C2)c1OC	-	-
Cc1ccc(N2C=C(C#N)S(=O)(=O)c3ccc(C)cc32)c(Cl)c1	-	-
COc1ccc(OC)c(-c2ccc(=O)n(CC(=O)N3CCc4ccccc43)n2)c1	-	-
O=C(Nc1ccc(Br)cc1)c1ccc(F)c(S(=O)(=O)NC2CCCC2)c1	-	-
O=C(C1=NNCC1c1cccc2ccccc12)c1ccccc1 (stereo not drawn)	-	.
CC(C)COc1ccc2c(c1)c1c3n2CCNC3CCC1 (stereo not drawn)	.	-
COc1cc(NC(=O)CSc2nc3nc(C)c(Cc4ccccc4C)c(C)n3n2)cc(OC)c1	-	-
O=C(Cn1c2c(c3ccccc31)CCC2)Nc1cc(F)ccc1F	-	76
CC(=O)N(C)c1ccc(OCC(O)Cn2c3ccccc3c3ccccc32)cc1 (stereo not drawn)	-	73
CN1c2ccccc2C(=O)NC12CCN(C(=O)NCCc1ccccc1)CC2	-	-
CC1(C(=O)NCc2ccc(F)cc2)CCCN(S(=O)(=O)c2ccc(F)c(Cl)c2)C1 (stereo not drawn)	-	94.7
O=C1C(Nc2ccccc2)=C(NS(=O)(=O)c2ccccc2)C(=O)c2ccccc21	-	-
Oc1ccccc1N=Cc1cc(Br)cc(Br)c1O	-	55
CC(=O)c1ccc(NCN2C(=O)C3CC=CCC3C2=O)cc1 (stereo not drawn)	-	-
COc1ccc(C2=NC(c3cccs3)NC(c3ccccc3O)C2)cc1 (stereo not drawn)	-	-
SMILES	Pf apPOL block	mHTT-CaM PPI inh
COc1ccc(Nc2nc(-c3cccnc3)nc3ccccc23)cc1	-	54.4
O=C(CN1CCc2ccccc2C1C(=O)N1CCCC1)N1CCN(c2ccccc2)CC1 (stereo not drawn)	-	-
Cc1ccc(C(=O)N2CCC(n3c(-c4ccco4)nc4cccnc43)C2)cc1F (stereo not drawn)	-	72
Cc1cccc(N2CCN(C(=O)c3cccc([N+](=O)[O-])c3C)CC2)c1C	-	-
C=C1CCN([C@@H](CC(C)C)C(=O)O)S(=O)(=O)c2ccccc21	-	-
CC(C)CCSc1nnc2n1CCN2c1ccc(F)cc1	-	-
CC1(C(=O)NCc2cccc(F)c2)CCCN(C(=O)c2ccccc2F)C1 (stereo not drawn)	-	-
N#Cc1c(C(F)(F)F)cc(-c2cccs2)[nH]c1=O	-	-
Cc1ccc(O)c(N=Cc2cc(I)ccc2O)c1	-	63
COc1ccc(-c2nnc(NC(=O)c3ccc(S(=O)(=O)N4CCOCC4)cc3)o2)cc1	-	-
Oc1c(Cl)cc(Cl)cc1C=Nc1c(-c2ccco2)nc2ccccn12	-	64
Cc1ccc2nc3c(N)c(Cl)cc4c3c(c2c1)-c1ccccc1C4=O	-	61
Cc1cc(NC(=O)c2ccc(C(=O)Nc3cc(C)on3)nc2)no1	-	-
O=C(NCCc1ccccc1)N1CCC2(CC1)Nc1cc(F)ccc1-n1cccc12	-	56.3
O=C(O)C1C2C=CC(C2)C1C(=O)Nc1ccc(Oc2ccccc2)cc1 (stereo not drawn)	-	-
COc1ccc(C2CC(C(F)(F)F)n3nc(C(=O)NCCc4ccccc4)c(Cl)c3N2)cc1 (stereo not drawn)	-	-
COCOCCn1cc(CN2CCS(=O)(=O)N(Cc3ccc(-c4ccccc4)cc3)C(C)C2=O)nn1 (stereo not drawn)	-	59
Cc1nc(C(=O)NCCc2ccccn2)c(C)n1C1CCN(S(C)(=O)=O)CC1	-	-
CCOc1ncccc1CNC(=O)c1ccccc1C(F)(F)F	-	-
Cc1ccc(NC(=O)Cc2nc(-c3ccccn3)n[nH]2)c(C)c1	-	86
O=C(CN1CCC(C(=O)N2CCN(c3ncccn3)CC2)CC1)Nc1ccc(F)cc1	-	-
NC(=Nc1nc2ccccc2o1)NC(=O)c1ccco1	-	-
